As usually defined, the inhibition is the percentage by which the read-out fell short of the control.

Values joined by “and” are separate entries in the source; they are usually repeats but may differ in a detail not shown here. Equal values may be shown once. Values without a mark were called inactive. No rule for the calls is given here.

In this assay the target is Pantothenate synthetase (Mycobacterium tuberculosis (strain ATCC 25618 / H37Rv)) (UniProt P9WIL5). Kind of assay: Recombinant Mtb pantothenate synthetase (PanC) inhibitors, coupled enzyme, confirmatory (AID 375).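 Also: 0% = full reaction with vehicle and 100% = no enzyme background.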 Particulars: coupled enzyme assay; at 10 µM, stronger effect = higher value.
Sequence of Pantothenate synthetase (Mycobacterium tuberculosis (strain ATCC 25618 / H37Rv)) (P9WIL5 whole entry, looked up): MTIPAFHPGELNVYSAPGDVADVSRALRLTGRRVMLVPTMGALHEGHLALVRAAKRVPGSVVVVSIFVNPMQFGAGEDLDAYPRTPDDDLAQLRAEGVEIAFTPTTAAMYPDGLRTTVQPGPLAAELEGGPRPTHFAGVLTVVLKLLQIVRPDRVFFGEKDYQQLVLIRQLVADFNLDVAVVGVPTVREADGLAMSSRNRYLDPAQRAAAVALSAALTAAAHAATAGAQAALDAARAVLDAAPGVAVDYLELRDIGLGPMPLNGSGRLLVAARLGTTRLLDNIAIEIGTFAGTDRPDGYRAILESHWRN
With `CCCC(CCC)C(=O)OC1C[C@H]2CC[C@@H](C1)[N+]2(C)C` (stereo not given in full), the inhibition is 0%.

`COc1cc(NS(=O)(=O)c2ccc(N)cc2)ncn1`: the inhibition was 0%.

For `CCSc1nnc(NC(=O)c2ccc(C)o2)s1`, the inhibition was 9%.

`COc1ccc(NC(=O)CC2CCCCC2)cc1OC`: the inhibition is 4%.

For the compound `COc1ccc(NC(=O)CSc2nnc(Cc3cccn3C)n2-c2ccc(F)cc2)cc1OC`, the inhibition is 0%.

On to `CSc1ccccc1NC(=O)CN(Cc1ccccc1)S(C)(=O)=O`, for which the inhibition is 0%.

Turning to `O=C(Nc1cc(C(F)(F)F)ccc1Cl)C1CCN(c2nnc(-n3cccc3)s2)CC1`, the inhibition is 3%.

Consider `O=C(CCCN1C(=O)c2ccccc2C1=O)NCc1cccnc1`, for which the inhibition was 3%.

Take `CN(C)C(=O)Oc1cccc([N+](C)(C)C)c1`: the inhibition is 9% and 0%.

On to `O=C(NCC1CCCO1)C1CCCN(Cc2cnn(-c3ccccc3)c2-n2cccc2)C1` (stereo not given), for which the inhibition is 0%.

Turning to `NC(=O)c1oc2ccc(Cl)cc2c1NC(=O)CN1CCOCC1`, the inhibition was 1%.

Take `COc1ccc(CCNC(=O)CSc2nncn2N)cc1OC`: the inhibition is 5%.

Turning to `Cc1cccc(NC(=O)c2ccccc2O)c1C`, the inhibition was 0%.

On to `O=C(OCN1C(=O)c2ccccc2C1=O)c1ccc2c(=O)n3c(nc2c1)CCC3`, for which the inhibition is 0%.

For `CCCOc1cccc(-c2nnc(N)s2)c1`, the inhibition is 0%.

For `Cn1nc(-c2ccc(C(=O)NCC3CCCO3)cc2)c2ccccc2c1=O` (stereo not given), the inhibition is 4%.

Turning to `Cc1csc(SCc2nc3sc4c(c3c(=O)[nH]2)CCC4)n1`, the inhibition is 0%.

Turning to `COCCCNC(=O)CSc1nc2ccc(N3CCOCC3)cc2c(=O)n1CCc1ccccc1`, the inhibition was 0%.

As for `Cc1cccc(N2C(=O)CC(N3CCN(Cc4ccc(Cl)cc4)CC3)C2=O)c1` (stereo not given), the inhibition is 0%.

Regarding `O=S(=O)(c1ccc(-c2csc(-c3cccnc3)n2)cc1)N1CCCCC1`, the inhibition was 5%.

For the compound `O=C(Cn1nc(-c2ccc(Cl)cc2)ccc1=O)NCCCN1CCN(Cc2ccccc2)CC1`, the inhibition was 2%.

Turning to `CCN(CC)CCCn1c(=S)[nH]c2cc(Cl)ccc2c1=O`, the inhibition is 0%.

`Cc1nc(NCCNC(=O)c2ccco2)c2c(C)c(C)sc2n1`: the inhibition was 2%.

`CCOC(=O)c1cc2oc(C)cc2n1CC(=O)OC1CCCCC1`: the inhibition is 1%.

In the case of `O=C(NCC(c1cccnc1)N1CCOCC1)c1ccco1` (stereo not given), the inhibition is 2%.

With `CCOC(=O)C1=C(NC#N)OC(C)=C(C)C1c1ccc(O)cc1` (stereo not given), the inhibition is 0%.

For the compound `CCCCOc1ccc(NC(=O)Cn2c(=O)ccc3c(C)cc(C)nc32)cc1`, the inhibition is 3%.

For the compound `CCc1ccccc1NC(=O)CSc1nc2n[nH]c(C)c2c(=N)n1-c1ccc(OC)cc1`, the inhibition is 0%.

On to `O=C(CSc1nnc2ccccn12)c1ccccc1`, for which the inhibition was 0%.

As to `Cc1ccc(NC(=O)CCN2CCc3ccccc3C2)cc1`, the inhibition was 0%.

On to `COc1ccccc1Nc1nc(N)nc(-c2cc3ccccc3o2)n1`, for which the inhibition is 0%.

On to `COc1ccc(CC(=O)NCc2ccccc2)cc1S(=O)(=O)N1CCOCC1`, for which the inhibition is 0%.

Turning to `C=C(C)COc1ccc(-c2n[nH]c(C)c2-c2ccccc2)c(O)c1`, the inhibition was 0%.

For the compound `O=C(NCCN1CCN(c2ccccc2)CC1)c1ccc(NC(=O)C2CCCO2)cc1` (stereo not given), the inhibition was 2%.

Take `Cn1c(=O)[nH]c2cc3ccccc3cc21`: the inhibition is 0%.

Take `CC1CCC(NC(=O)C2CCN(c3cnccn3)CC2)CC1` (stereo not given): the inhibition is 0%.

As for `Cc1onc(-c2ccccc2)c1C(=O)N1CCCSC1=Nc1ccccc1`, the inhibition was 6%.

For the compound `COc1ccc(N2CCN(Cc3cc(=O)oc4cc(C)c(Cl)c(C)c34)CC2)cc1`, the inhibition is 6%.

Take `CN(C)C(=O)N1CCC(C(=O)NC2CCCCCCC2)CC1`: the inhibition was 0%.

`CCOc1ccc(S(=O)(=O)NCC2CCCO2)c2cccnc12` (stereo not given): the inhibition is 0%.

The values are drawn from PubChem BioAssay.
